# According to the supplement of paper PMC8728848:
# About 410 targets per protein were measured; listed, in parts, are those with the strongest signals and a random draw of the rest.
# Assays:
# Assay in all cases: glycan array binding signal (z-score within array); higher = stronger binding
# Settings in all cases: glycan notation: IUPAC condensed, linker removed
# [1] = target: Fuc(a1-2)Gal(b1-3)GlcNAc(b1-2)Man(a1-3)[Fuc(a1-2)Gal(b1-3)GlcNAc(b1-2)Man(a1-6)]Man(b1-4)GlcNAc(b1-4)GlcNAc
# Outline: (§1)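 From the Consortium for Functional Glycomics database, 3228 arrays were curated, keeping only those whose protein sequence was available. Binding is given as a within-array Z-score averaged across arrays sharing a protein sequence and across linkers. Negative Z-scores can be read as non-binding.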
# [2] = target: Fuc(a1-2)Gal(b1-3)GlcNAc(b1-3)GalNAc
# Outline: as §1
# [3] = target: Fuc(a1-2)Gal(b1-3)GlcNAc(b1-3)[Fuc(a1-2)Gal(b1-3)GlcNAc(b1-6)]GalNAc
# Outline: as §1
# [4] = target: Fuc(a1-2)Gal(b1-3)GlcNAc(b1-3)[Gal(b1-4)GlcNAc(b1-6)]Gal(b1-4)Glc
# Outline: as §1
# [5] = target: Fuc(a1-2)Gal(b1-3)[Fuc(a1-4)]GlcNAc(b1-2)Man(a1-3)[Fuc(a1-2)Gal(b1-3)[Fuc(a1-4)]GlcNAc(b1-2)Man(a1-6)]Man(b1-4)GlcNAc(b1-4)[Fuc(a1-6)]GlcNAc(b1-4)[Fuc(a1-6)]GlcNAc
# Outline: as §1
# Fuc(a1-2)Gal(b1-4)GlcNAc = target: Fuc(a1-2)Gal(b1-4)GlcNAc
# Outline: as §1
# [6] = target: Fuc(a1-2)Gal(b1-4)GlcNAc(b1-2)Man(a1-3)[Fuc(a1-2)Gal(b1-4)GlcNAc(b1-2)Man(a1-6)]Man(b1-4)GlcNAc(b1-4)GlcNAc
# Outline: as §1
# [7] = target: Fuc(a1-2)Gal(b1-4)[Fuc(a1-3)]GlcNAc(b1-3)GalNAc
# Outline: as §1
# [8] = target: Fuc(a1-2)[Gal(a1-3)]Gal(b1-3)GlcNAc
# Outline: as §1
# [9] = target: Fuc(a1-2)[Gal(a1-3)]Gal(b1-3)GlcNAc(b1-2)Man(a1-3)[Fuc(a1-2)[Gal(a1-3)]Gal(b1-3)GlcNAc(b1-2)Man(a1-6)]Man(b1-4)GlcNAc(b1-4)GlcNAc
# Outline: as §1
# [10] = target: Fuc(a1-2)[Gal(a1-3)]Gal(b1-4)GlcNAc(b1-6)GalNAc
# Outline: as §1
# [11] = target: Fuc(a1-2)[GalNAc(a1-3)]Gal(b1-4)GlcNAc(b1-3)Gal(b1-4)GlcNAc(b1-3)Gal(b1-4)GlcNAc
# Outline: as §1
# [12] = target: Gal(b1-3)GalNAc(b1-3)Gal(a1-4)Gal(b1-4)Glc
# Outline: as §1
# [13] = target: Gal(b1-3)GlcNAc(b1-2)Man(a1-3)[Gal(b1-3)GlcNAc(b1-2)Man(a1-6)]Man(b1-4)GlcNAc(b1-4)GlcNAc
# Outline: as §1
# [14] = target: Gal(b1-3)GlcNAc(b1-2)Man(a1-3)[Gal(b1-3)GlcNAc(b1-2)Man(a1-6)]Man(b1-4)GlcNAc(b1-4)[Fuc(a1-6)]GlcNAc
# Outline: as §1
# [15] = target: Gal(b1-3)GlcNAc(b1-2)[Gal(b1-3)GlcNAc(b1-6)]Man(a1-6)[Gal(b1-3)GlcNAc(b1-2)Man(a1-3)]Man(b1-4)GlcNAc(b1-4)GlcNAc
# Outline: as §1
# [16] = target: Gal(b1-3)[Fuc(a1-4)]GlcNAc
# Outline: as §1
# Gal(b1-4)Gal = target: Gal(b1-4)Gal
# Outline: as §1
# [17] = target: Gal(b1-4)GlcNAc(a1-6)Gal(b1-4)GlcNAc
# Outline: as §1
# [18] = target: Gal(b1-4)GlcNAc(b1-2)Man(a1-3)[Gal(b1-4)GlcNAc(b1-2)Man(a1-6)]Man(b1-4)GlcNAc(b1-4)GlcNAc
# Outline: as §1
# [19] = target: Gal(b1-4)GlcNAc(b1-2)Man(a1-3)[GlcNAc(b1-4)][Gal(b1-4)GlcNAc(b1-2)Man(a1-6)]Man(b1-4)GlcNAc(b1-4)GlcNAc
# Outline: as §1
# [20] = target: Gal(b1-4)GlcNAc(b1-2)Man(a1-6)[GlcNAc(b1-2)Man(a1-3)]Man(b1-4)GlcNAc(b1-4)GlcNAc
# Outline: as §1
# [21] = target: Gal(b1-4)GlcNAc(b1-2)[Gal(b1-4)GlcNAc(b1-4)]Man(a1-3)[GlcNAc(b1-4)][Gal(b1-4)GlcNAc(b1-2)Man(a1-6)]Man(b1-4)GlcNAc(b1-4)GlcNAc
# Outline: as §1
# GalNAc6S(b1-4)GlcNAc = target: GalNAc6S(b1-4)GlcNAc
# Outline: as §1
# GlcA(b1-6)Gal = target: GlcA(b1-6)Gal
# Outline: as §1
# [22] = target: GlcNAc(a1-4)Gal(b1-4)GalNAc
# Outline: as §1
# [23] = target: GlcNAc(b1-2)Man(a1-3)[GlcNAc(b1-2)Man(a1-6)]Man(b1-4)GlcNAc(b1-4)GlcNAc
# Outline: as §1
# [24] = target: GlcNAc(b1-2)[GlcNAc(b1-4)]Man(a1-3)[GlcNAc(b1-2)Man(a1-6)]Man(b1-4)GlcNAc(b1-4)GlcNAc
# Outline: as §1
# GlcNAc(b1-3)Fuc = target: GlcNAc(b1-3)Fuc
# Outline: as §1
# [25] = target: Man(a1-2)Man(a1-3)[Man(a1-2)Man(a1-6)]Man(a1-6)[Man(a1-2)Man(a1-2)Man(a1-3)]Man
# Outline: as §1
# [26] = target: Neu5Ac(a2-3)Gal(b1-3)[Fuc(a1-4)]GlcNAc(b1-3)Gal(b1-3)[Fuc(a1-4)]GlcNAc
# Outline: as §1
# [27] = target: Neu5Ac(a2-3)Gal(b1-4)GlcNAc(b1-3)Gal(b1-4)[Fuc(a1-3)]GlcNAc
# Outline: as §1
# Neu5Ac(a2-3)GalNAc = target: Neu5Ac(a2-3)GalNAc
# Outline: as §1
# [28] = target: Neu5Ac(a2-6)Gal(b1-4)GlcNAc(b1-2)Man(a1-3)[GlcNAc(b1-4)][Neu5Ac(a2-6)Gal(b1-4)GlcNAc(b1-2)Man(a1-6)]Man(b1-4)GlcNAc(b1-4)GlcNAc
# Outline: as §1
# [29] = target: Neu5Ac(a2-6)Gal(b1-4)GlcNAc(b1-2)Man(a1-6)[Gal(b1-4)GlcNAc(b1-2)Man(a1-3)]Man(b1-4)GlcNAc(b1-4)GlcNAc
# Outline: as §1
# [30] = target: Neu5Ac(a2-6)Gal(b1-4)GlcNAc(b1-2)Man(a1-6)[GlcNAc(b1-2)Man(a1-3)]Man(b1-4)GlcNAc(b1-4)GlcNAc
# Outline: as §1
# [31] = target: Neu5Ac(a2-6)Gal(b1-4)GlcNAc(b1-2)Man(a1-6)[Man(a1-3)]Man(b1-4)GlcNAc(b1-4)GlcNAc
# Outline: as §1
# [32] = target: Neu5Ac(a2-6)Gal(b1-4)GlcNAc(b1-6)GalNAc
# Outline: as §1
# [33] = target: Neu5Ac(a2-8)Neu5Ac(a2-8)Neu5Ac
# Outline: as §1
# [34] = target: Neu5Ac9Ac(a2-6)Gal(b1-4)GlcNAc
# Outline: as §1
binder,measurement,setting,value
CAA (Caragana arborescens) (protein) VAVEFDTFDNPDWDPRTKHIGIDVNSIRSNKTTQWGFWNRQVADVDISYEASSKTLNVSLYYPGESYIVTDVVDLKDILPEWVRIGF,glycan array binding signal (z-score),[1],4.07
same,glycan array binding signal (z-score),[2],-0.244
same,glycan array binding signal (z-score),[3],-0.242
same,glycan array binding signal (z-score),[4],-0.249
same,glycan array binding signal (z-score),[5],1.03
same,glycan array binding signal (z-score),Fuc(a1-2)Gal(b1-4)GlcNAc,-0.242
same,glycan array binding signal (z-score),[6],2.51
same,glycan array binding signal (z-score),[7],-0.238
same,glycan array binding signal (z-score),[8],-0.238
same,glycan array binding signal (z-score),[9],3.82
same,glycan array binding signal (z-score),[10],-0.248
same,glycan array binding signal (z-score),[11],-0.233
same,glycan array binding signal (z-score),[12],-0.24
same,glycan array binding signal (z-score),[13],6.61
same,glycan array binding signal (z-score),[14],5.29
same,glycan array binding signal (z-score),[15],5.63
same,glycan array binding signal (z-score),[16],-0.24
same,glycan array binding signal (z-score),Gal(b1-4)Gal,-0.24
same,glycan array binding signal (z-score),[17],-0.241
same,glycan array binding signal (z-score),[18],4.25
same,glycan array binding signal (z-score),[19],-0.106
same,glycan array binding signal (z-score),[20],5.87
same,glycan array binding signal (z-score),[21],-0.239
same,glycan array binding signal (z-score),GalNAc6S(b1-4)GlcNAc,-0.252
same,glycan array binding signal (z-score),GlcA(b1-6)Gal,-0.239
same,glycan array binding signal (z-score),[22],-0.239
same,glycan array binding signal (z-score),[23],5.92
same,glycan array binding signal (z-score),[24],7.33
same,glycan array binding signal (z-score),GlcNAc(b1-3)Fuc,-0.246
same,glycan array binding signal (z-score),[25],-0.246
same,glycan array binding signal (z-score),[26],-0.24
same,glycan array binding signal (z-score),[27],-0.242
same,glycan array binding signal (z-score),Neu5Ac(a2-3)GalNAc,-0.243
same,glycan array binding signal (z-score),[28],-0.251
same,glycan array binding signal (z-score),[29],3.9
same,glycan array binding signal (z-score),[30],5.95
same,glycan array binding signal (z-score),[31],0.262
same,glycan array binding signal (z-score),[32],-0.236
same,glycan array binding signal (z-score),[33],-0.249
same,glycan array binding signal (z-score),[34],-0.245
